Records with an inconclusive call do not appear. Values without a mark were called inactive. Activity calls are given as the source filed them. The call rests on the fitted dose curve; in most records, active means well fitted activation curve with a large enough effect in the repeat runs; inconclusive means weak or mixed curves; inactive means flat fitted curve, though single readings scatter.
Assay: A CellTox Green Cytotoxicity Assay to monitor cytotoxicity in HepG2 cells - 40 hour (AID 1224879); further: nearly all actives have a fitted effect of over 40% in size
Conditions: CellTox Green fluorescence; series mostly up to 76.8 µM; cytotoxicity increase: at the top concentration
Source text: National Center for Advancing Translational Sciences [NCATS]
NIH Chemical Genomics Center [NCGC]
U.S. Environmental Protection Agency [EPA]
National Institutes of Environmental Health Sciences [NIEHS]
National Toxicology Program [NTP]
Cell-based models are critical for drug discovery. Determining the natural cytotoxic effects resulting from test compounds is an essential research activity. A CellTox Green Cytotoxicity Assay to monitor cytotoxicity in real time of continues cell culture during 40 hours of the compound treatment was used to screen Tox21 10K library compounds in HepG2 cells. CellTox Green Cytotoxicity Assay is a nonlytic, homogeneous, biofluorescent method to measure cytotoxicity in cell culture after experimental manipulation. The assay system uses a proprietary asymmetric cyanine dye that is excluded from viable cells but preferentially stains the dead cell's DNA. […] Viable cells produce no appreciable increases in fluorescence. Therefore, the fluorescence signal produced by the binding interaction with dead cell DNA is proportional to cytotoxicity.
The mixture of HepG2 cell suspension and reagents were dispensed at 600cells/6 ul/well in 1536-well tissue culture treated black solid bottom plates using a Multidrop dispenser. After the assay plates were incubated at a 37 C/5% CO2 incubator for 5 hours, 23 nL of compounds dissolved in DMSO, positive and negative controls was transferred to the assay plate by a pintool work station. The plates were incubated at 37 C for 40 hours. The fluorescence intensity were measured at 0h, 8h, 16h, 24h, 32h and 40h time points using ViewLux plate reader during compound treatment.
On the % scale 0 is the no-effect control and ±100 the full control effect; potency means the concentration at half of the fitted maximal effect.

Row | Structure (SMILES) | cytotoxicity increase | Potency
1 | CC(=O)NCCO | 6.34% | –
2 | Cc1cc([N+](=O)[O-])ccc1N | -7.69% | –
3 | Cc1cc(CCC(=O)OCCOCCOCCOC(=O)CCc2cc(C)c(O)c(C(C)(C)C)c2)cc(C(C)(C)C)c1O | -16.8% | –
4 | CCN(CC)C(=O)/C(C#N)=C/c1cc(O)c(O)c([N+](=O)[O-])c1 | 1.63% [at 35.3 µM] | –
5 | CC[C@@H](CO)NCCN[C@@H](CC)CO | 2.63% [at 35.3 µM] | –
6 | Cc1ccc2c(c1)CCCN2 | 6.2% | –
7 | C=C(C)c1ccccc1 | -2.37% | –
8 | CC[C@H]1OC(=O)[C@H](C)[C@@H](O[C@H]2C[C@@](C)(OC)[C@@H](O)[C@H](C)O2)[C@H](C)[C@@H](O[C@@H]2O[C@H](C)C[C@H](N(C)C)[C@H]2O)[C@](C)(O)C[C@@H](C)C(=O)[C@H](C)[C@@H](O)[C@]1(C)O | -9.63% [at 35.3 µM] | –
9 | COc1cc(S(=O)(=O)Nc2ccccc2)c(OC)cc1N | -1.86% | –
10 | COc1cc(OC)c2ccc(=O)oc2c1 | -6.16% | –
11 | CC(C(=O)O)c1ccc(C(=O)c2cccs2)cc1 (stereo not given) | -5.23% [at 35.3 µM] | –
12 | O=C(/C=C/c1ccc([N+](=O)[O-])cc1)c1ccccc1 | – | 21.9 µM (active)
13 | CC(C)OC(=O)c1ccccc1C(=O)OC(C)C | 6.11% | –
14 | O=C(O)CCS | -3.32% | –
15 | CCN(CC)C(=O)N1CCN(C)CC1 | 15.8% [at 35.3 µM] | –
16 | CCCCCc1ccco1 | -1.81% [at 35.3 µM] | –
17 | Nc1ccn([C@H]2CS[C@@H](CO)O2)c(=O)n1 | -24.5% | –
18 | C=CCOC(=O)COCCC(C)C | -0.105% | –
19 | CCCCCCCC(=O)OCCCCCC | -6.43% | –
20 | CC[C@H]1OC(=O)[C@H](C)[C@@H](O[C@H]2C[C@@](C)(OC)[C@@H](O)[C@H](C)O2)[C@H](C)[C@@H](O[C@@H]2O[C@H](C)C[C@H](N(C)C)[C@H]2O)[C@](C)(O)C[C@@H](C)CN(C)[C@H](C)[C@@H](O)[C@]1(C)O | 7.21% [at 35.3 µM] | –

Row | Structure (SMILES) | cytotoxicity increase | Potency
21 | Cc1oc(=O)oc1COC(=O)[C@@H]1N2C(=O)[C@@H](NC(=O)[C@H](N)c3ccccc3)[C@H]2SC1(C)C | -1.51% [at 35.3 µM] | –
22 | COC(=O)C1=C(C)NC(C)=C(C(=O)OC(C)(C)CN(C)CCC(c2ccccc2)c2ccccc2)C1c1cccc([N+](=O)[O-])c1 (stereo not given) | -1.15% [at 35.3 µM] | –
23 | Cc1c[nH]c2ccccc12 | -0.523% [at 35.3 µM] | –
24 | CCOC(=O)c1c(N)sc2c1CCN(Cc1ccccc1)C2 | 1.75% [at 35.3 µM] | –
25 | CC(C)N(C)C | 7.08% | –
26 | CCCCCCCCCCCCCCN(C)C | -7.14% [at 15.8 µM] | –
27 | O=[N+]([O-])C1(Br)COCOC1 | – | 43.6 µM (active)
28 | CCCCCCC(O)CCCCCCCCCCC(=O)OC (stereo not given) | -12.2% | –
29 | NC(=O)c1ccccc1[N+](=O)[O-] | -1.74% | –
30 | O=c1[nH]c2cc(C(F)(F)F)c(N3CCOCC3)cc2n(CP(=O)(O)O)c1=O | -8.72% [at 35.3 µM] | –
31 | CCOc1ncc(F)c(=O)[nH]1 | 5.03% [at 35.3 µM] | –
32 | CCOC(=O)N1CCC(Nc2ccc(Cl)cc2N)CC1 | -7.84% [at 35.3 µM] | –
33 | CCC(C)(C)C(=O)O | -5.72% | –
34 | CCCC(=O)OC(=O)CCC | 9.03% | –
35 | COC(OC)OC | -1.85% | –
36 | CC(C)(C)S | -6.85% | –
37 | CCN(CC)c1cccc(O)c1 | -0.263% | –
38 | C=C(C)C(=O)OCCC(F)(F)C(F)(F)C(F)(F)C(F)(F)C(F)(F)C(F)(F)F | -12.4% | –
39 | O=C1OC[C@H](Cc2cccc(O)c2)[C@H]1Cc1cccc(O)c1 | -11.8% [at 35.3 µM] | –
40 | CO[C@@H]1[C@@H](OC)[C@H](C)[C@@](O)(CC(=O)O)O[C@H]1[C@H](C)[C@H]1O[C@@]2(CC[C@@](C)([C@H]3CC[C@@](C)([C@@H]4O[C@@H]([C@H]5O[C@](C)(O)[C@H](C)C[C@@H]5C)C[C@@H]4OC4C[C@H](OC)[C@@H](OC)[C@H](C)O4)O3)O2)C[C@H](O)[C@H]1C (stereo not given in full) | – | 6.74 µM (active)

Source: PubChem BioAssay (Tox21)
